Hit rate of the full screen: of about 31,000 sequences, about 1,400 (4.5%) were called active.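 Rule for the calls: active = median seed-adjusted z-score above 1 or below -1; inactive = the rest.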 Shown is part of a subset that was picked to be rich in actives.

A short description of the assay: Novel Modifiers of Survival Motor Neuron (SMN) Protein: Gene Identification via Genome-wide siRNA Screen.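 Note: luminescence tracks full-length SMN protein made from the SMN2 reporter.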 The settings on record: HEK293T SMN2-luciferase reporter, siRNA knockdown, 72 h; actives lie on both sides. An outline of the steps: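 HEK293T cells stably carrying an SMN2 promoter/splicing cassette–luciferase reporter were reverse-transfected with 1 pmol siRNA per well (druggable-genome library, 3 siRNAs per gene) and grown 72 h at 37 °C. Luminescence, normalized to negative-control siRNA and log10-transformed, was scored as MAD.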
A general note: In a reporter assay the amount or activity of a reporter protein is the signal.
In the case of GGGCAUGGGUUUUAAUCGATT against PYGO1, the median seed-adjusted z-score was -1.23 (active).
With GGUCUACUUCUACUACAAUTT against UTY the figure was -0.538 (inactive); with UGAAAGGACUUGUCUGAAATT against CHST6, 0.372 (inactive).
GAAAGAAGAAUAUACUGAUTT against RBBP6: the median seed-adjusted z-score was -0.212 (inactive).
For the sequence GAAGUCACGUCACUACUUATT against ZNF644, the median seed-adjusted z-score is 0.389 (inactive).
The result for CCCAUAUUCGGAUCCAGAATT against PTPN6 reads -0.515 (inactive); that for CUGCGGACCCAAUACAUGATT against ARID3A, -1.11 (active); that for CAAGAAUCUUAAGAUAGAATT against CD4, -0.566 (inactive).
The result for CAACUGUUCCAACAACAAUTT against HAVCR1 reads -0.306 (inactive); that for GAAGAUAUGCAACAGCCUATT against UNC5B, -0.0207 (inactive).
The result for CCACCUAGCUUGUAACGAATT against EP400 reads 1.83 (active); that for UGAAGAUGAGGGACCCUAATT against LOXL4, -0.591 (inactive); that for GUCUACCCAUGGACCCAGATT against HBG1, -0.716 (inactive).
Take GCUGCGGCAUGAUCACUAATT against LBXCOR1: the median seed-adjusted z-score is 0.0938 (inactive).
As for GGGCAAUGAUAGAAAGAAUTT against STK35, the median seed-adjusted z-score was 0.519 (inactive).
With GAGUGUACCUGGAAUGUCUTT against ARNTL2 the figure was 0.102 (inactive); with GGUGGAAGUGGUCAACGUATT against DUSP21, -0.0724 (inactive); with CCUUAAUCCUUUGUUAACATT against KPNA6, -1.54 (active).
With CCUCAAAUGCAGUAUUUUUTT against HMOX1 the figure was 0.45 (inactive).
With GCUAUAAGCCGAUAGUAGATT against 11-Sep the figure was -0.245 (inactive); with GCUUAUAGCUGCUACAAUUTT against MTMR1, -0.0204 (inactive); with GACCUGGGCAGAUUCCAAATT against MMP9, -1.15 (active).
As to GAAGCGGCAUUAGCAGAGATT against ISOC1, the median seed-adjusted z-score is 0.104 (inactive).
Consider GAGUGGACAUUCUAAUCAATT against RDH13, for which the median seed-adjusted z-score is 0.208 (inactive).
The result for CUUCGUAUGUUUACAAGAATT against GUCY2C reads -0.0181 (inactive); that for GAGGCUUCAUUUUAGAAGATT against XPA, 2.03 (active).
The result for GUGACUAUGAGCUCAAAUATT against RAVER1 reads -0.0873 (inactive).
With CUGGAACAGUGUACCCAAATT against CD2AP the figure was 0.113 (inactive).
Consider GACUCCCAUUUGAGACUUUTT against ZMAT1, for which the median seed-adjusted z-score was -0.123 (inactive).
With GCUGAUUUUUGCUAAUAAATT against ARL5A the figure was 0 (inactive).

Source of the values: PubChem BioAssay AID1347426 (Functional Genomics Laboratory (NCATS/FGL), 2020).
